# LMP1 NFkB inh: inhibitors of Epstein-Barr LMP1-induced NF-kappaB reporter | LMP1-induced NF-kappaB luciferase reporter cells, luminescence | inhibition, % at 12.5 µM | 350,000 compounds, 0.69% hits; in the data active means inhibition above about 41%; inconclusive means no clear call, values can overlap the other calls
# TROY NFkB inh: TROY signaling inhibition. Q293 LMP1-TROYcd NF-kB luciferase reporter, 4 h. inhibition, % at 10 µM. 360,000 compounds, 0.98% hits. AID 1347056;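 active means compounds whose plate-normalised and pattern-corrected inhibition of the luciferase reporter signal at the single screening dose is 50% or more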
# LGR2 antag: Drosophila LGR2 receptor signaling inhibition. HEK293 LGR2, CRE-luciferase, bursicon-stimulated, 4 h. inhibition, % at 9.99 µM. 380,000 compounds, 0.35% hits. AID 720647;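 active means drop in luminescence signal, shown as inhibition above about 50% in the replicate tests, limit read from the data, passing the limit was not always enough; inconclusive means probably only some replicates passing the limit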;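 further: agonist challenge used bursicon conditioned medium at about half maximal strength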
# TWEAK Fn14 block: TWEAK-Fn14 signaling inhibition; inhibition, % at 10 µM; 360,000 compounds, 2% hits; TWEAK-stimulated Fn14 reporter cells, luciferase luminescence, 8 h; in the data active means inhibition above about 50%
# MITF act: MITF TRPM1 promoter activation in melanoma cells. SK-MEL-5 TRPM1-promoter luciferase, 24 h; % of positive control, neutral wells = 0. activation, % at 12.5 µM. 300,000 compounds, 0.75% hits. AID 588334;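 active means mean activation of at least 80% with every replicate also reaching 80%; inconclusive means mean reaches 80% but some replicate falls short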
# TRPM1 prom inh: inhibitors of MITF-driven TRPM1 promoter in melanoma cells | SK-MEL-5 TRPM1 promoter luciferase, 24 h | inhibition, % at 12.5 µM | 330,000 compounds, 0.83% hits;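 active means mean inhibition across replicates of 60% or more, whatever share of single replicates reaches that level; inconclusive means some that reach 60%, reason not given; inactive means mean inhibition across replicates below 60%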
# Numbers stand for hits; 0 = inactive; ? = inconclusive; - = no result shown. In the library only some 3% were active in any assay of this set; here they are far more common.
SMILES,LMP1 NFkB inh,TROY NFkB inh,LGR2 antag,TWEAK Fn14 block,MITF act,TRPM1 prom inh
CN(C)S(=O)(=O)c1ccc(C(=O)Nc2nnc(SCC(=O)N3CCOCC3)s2)cc1,0,0,0,0,-,-
Cc1cc(C2(c3ccc(O)c(C)c3)OC(=O)c3ccccc32)ccc1O,0,0,0,0,0,0
COc1cccc(NC(=O)C[C@H]2CC[C@@H]3[C@@H](COc4ccc(NC(=O)C5CCCCC5)cc4C(=O)N3C)O2)c1,-,-,0,-,-,-
O=C(Nc1ccc(Cl)cc1)Nc1cccc2nsnc12,0,0,0,56,0,0
CCOC(=O)C(C)Oc1nc(Oc2ccccc2)nc(N(C)C)n1 (stereo not given),0,-,-,50,0,0
CCC(=O)N1CC2(C1)[C@H](c1ccccc1)[C@@H](CO)N2Cc1ccccc1OC,-,-,0,-,-,-
O=C(COc1cccc(NC(=O)c2cccc([N+](=O)[O-])c2)c1)c1ccc(Br)cc1,0,0,-,71,0,0
CSCCC(NS(=O)(=O)c1ccc(Cl)cc1)C(=O)OCC(=O)c1c(C)[nH]c2ccccc12 (stereo not given),0,82,0,62,0,0
CCOC(=O)c1c(C)[nH]c(C(=O)NNC(=O)c2ccccc2)c1C,0,0,-,52.9,0,0
C[C@@H]1CN([C@H](C)CO)C(=O)Cc2cc(NC(=O)c3ccncc3)ccc2O[C@H]1CN(C)S(=O)(=O)c1ccc(F)cc1,-,-,0,-,-,-
CC(C)(C)c1ccc(C(=O)Nc2ccc(Cl)cc2)cc1,0,0,0,0,99.4,0
O=[N+]([O-])c1ccc(/C=N/Nc2cc(Cl)nc(-c3ccccc3)n2)cc1,84.8,0,0,0,0,0
COc1ccc(NC(=O)N(C)C[C@H]2Oc3ccc(NS(=O)(=O)c4ccc(Cl)cc4)cc3CC(=O)N([C@@H](C)CO)C[C@@H]2C)cc1,-,-,0,-,-,-
C[C@@H](O)C#Cc1cnc2c(c1)C(=O)N([C@@H](C)CO)C[C@H](C)[C@@H](CN(C)C(=O)Nc1ccc(F)cc1)O2,-,-,0,-,-,-
Cc1ccc(-c2nc3c4ccccc4ccn3c2Cc2ccccc2)cc1,0,0,0,0,-,-
Cc1noc(C)c1NC(=O)Nc1ccc2c(c1)C(=O)N([C@H](C)CO)C[C@@H](C)[C@H](CN(C)C(=O)Nc1cccc3ccccc13)OCCCC[C@H](C)O2,-,-,0,-,-,-
CN=c1scc(-c2ccccc2F)n1/N=C/c1ccc[nH]1,82.5,82.9,93.3,104.9,0,90.3
COc1ccc2cc3cc(C(=O)N4CCN(Cc5ccc6c(c5)OCO6)CC4)oc3nc2c1,0,54,-,0,0,0
COc1ccc(/C=C2\CCCCC2=O)cc1,0,0,0,0,-,0
COc1ccc2c3c(n(C)c2c1)[C@@H](CO)N(C)CC31CN(S(=O)(=O)c2cccc(C)c2)C1,-,-,0,-,-,-
CC#CC[N+](C)(C)CCCCCCCCCCCC,0,0,0,0,0,65
CC1(C)CNC(=O)c2sc(NC(=O)c3ccccc3)nc2C1,0,0,0,0,91,0
O=C1N[C@@H](Cc2c[nH]c3ccccc23)COC(=O)[C@H](Cc2ccc(F)cc2)C/C=C\C[C@H]1CC(=O)N(CCO)Cc1ccccc1,43,0,0,0,0,0
COC(=O)c1cc(NC(=O)CN(c2cccc(OC)c2)S(=O)(=O)c2ccccc2)ccc1Cl,0,0,0,51,0,0
Cc1ccc(C)c(-c2cc(C(=O)Nc3nccs3)c3ccccc3n2)c1,0,0,-,62,0,0
SMILES,LMP1 NFkB inh,TROY NFkB inh,LGR2 antag,TWEAK Fn14 block,MITF act,TRPM1 prom inh
C[C@@H]1CN([C@@H](C)CO)C(=O)c2cc(NS(=O)(=O)c3cn(C)cn3)ccc2O[C@@H]1CN(C)C(=O)Nc1ccccc1,-,-,0,-,-,-
Fc1ccc(-n2nnc(-c3cccnc3)n2)cc1,0,0,0,0,0,0
Cc1nc(Nc2ccc(Cl)c(Cl)c2)sc1C(=O)Nc1ccccc1,0,0,0,84,0,0
C[C@H]1CN([C@@H](C)CO)S(=O)(=O)c2ccc(-c3ccc(F)cc3)cc2O[C@H]1CN(C)C(=O)C1CCCCC1,-,-,0,-,-,-
CC(C)(C)OC(=O)NCc1ccc(CNC(=O)c2[nH]cnc2C(=O)NCC(=O)OCc2ccccc2)cc1,0,0,82,0,0,0
Cc1ccc(OCC(=O)Nc2cccc(O)c2)cc1C,0,0,-,0,104,0
CN1c2ccc(-c3cccc(C#N)c3)cc2[C@H]2[C@H](CCN2C(=O)C2CC2)[C@@H]1CO,-,-,0,-,-,-
CCN(CC)c1ccc(N=C2C(=O)Nc3ccccc32)cc1,0,0,0,52,0,0
COc1ccc(/C=C2\Oc3ccccc3C2=O)cc1,0,0,55.6,64.8,0,0
Cc1nn(C)cc1S(=O)(=O)Nc1ccc2c(c1)OCCO2,0,82,0,77,0,0
COc1cc2[nH]c(=O)n(CCC(=O)N3CCc4ccccc4C3)c(=O)c2cc1OC,0,0,-,0,0,0
Cn1c(=NC(=O)c2ccccc2[N+](=O)[O-])sc2cccc(F)c21,0,0,0,0,100,0
COc1ccc(OC)c(S(=O)(=O)NC(C)CCc2ccccc2)c1 (stereo not given),51,0,0,0,0,0
O=C(/C=C/Nc1ccc(Br)cc1F)c1ccccc1,65,76,-,86,0,0
CC(=O)N[C@H]1CC[C@H](CCNC(=O)Nc2ccc(C(F)(F)F)cc2)O[C@H]1CO,-,-,0,-,-,-
CC(C)CC#Cc1cnc2c(c1)C(=O)N([C@@H](C)CO)C[C@@H](C)[C@H](CN(C)C(=O)Nc1ccccc1F)O2,-,-,0,-,-,-
CC1CCCCN1c1ncnc(N)c1[N+](=O)[O-] (stereo not given),0,0,0,61,0,0
CCOC(=O)c1nn(-c2ccc3ccccc3c2)cc1O,0,0,0,0,133.2,0
COc1cccc(C(=O)Nc2cccc(-c3nc4ncccc4o3)c2C)c1,0,0,-,0,0,0
O=C(O)c1ccccc1C(=O)Nc1ccc(Oc2cccc3ccccc23)cc1,0,71.0,0,87.8,0,73.1
COc1ccc2cc(C#N)c(N3CCN(C(=O)c4ccccc4C)CC3)nc2c1,0,0,0,0,0,0
C[C@@H]1CCCCO[C@H](CN(C)S(=O)(=O)c2cccs2)[C@H](C)CN([C@H](C)CO)C(=O)c2cc(NC(=O)Nc3ccc(F)cc3)ccc2O1,-,-,0,-,-,-
Cc1ccc(N2CCCCn3c2nc2c3c(=O)n(CC(=O)O)c(=O)n2C)cc1,56,0,0,0,0,0
CN1[C@@H]2Cn3c(ccc(-c4ccccc4)c3=O)[C@H]1[C@@H](C(=O)NCC1CCCCC1)[C@@H]2CO,-,-,0,-,-,-
CCOC(=O)c1ccccc1NC(=O)C1CCN(c2ncnc3sc(C)c(C)c23)CC1,0,0,-,0,0,0
SMILES,LMP1 NFkB inh,TROY NFkB inh,LGR2 antag,TWEAK Fn14 block,MITF act,TRPM1 prom inh
CCOC(=O)N1CCN(C2=C(NS(=O)(=O)c3ccc(Br)cc3)C(=O)c3ccccc3C2=O)CC1,0,0,0,0,-,-
N#C/C(=C\c1ccccc1O)C(=O)Nc1cccnc1,0,0,0,0,94,0
COc1cc(OC)c(N(C)S(=O)(=O)c2cccc(C(=O)OCC(=O)c3c[nH]c4ccccc34)c2)cc1Cl,0,0,0,96,0,0
C[C@H]1CN([C@@H](C)CO)C(=O)c2cc(/C=C/c3ccccc3)cnc2O[C@@H]1CN(C)C(=O)Nc1ccc(C(F)(F)F)cc1,-,-,0,-,-,-
Cc1cccc(N=Nc2ccc(O)c3ncccc23)c1,52.4,0,0,90.1,0,70.8
Nc1cccc2cc(-c3ccccc3)oc12,0,0,0,0,115,0

# Source: PubChem BioAssay
